Reference: the supplement of paper PMC10849652
About 8,800 targets were measured; listed, in parts, are those with a hit and a random draw of the rest. About 0.5% of all pairs of compound and target were hits.

Legend:
Test in all cases: log2 fold change, soluble protein after heating vs DMSO (PISA); higher = thermal stabilisation; K562 lysate, 10 uM; active = over 0.2 and 3.5 SD of the protein, either way, in both replicates (recomputed)
alvocidib = compound: CN1CC[C@H](c2c(O)cc(O)c3c(=O)cc(-c4ccccc4Cl)oc23)[C@H](O)C1 [alvocidib]
How it was run: (§1)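 The values are log-two fold changes in thermal stability compared with solvent controls and come from duplicates. They were obtained by TMTpro 16plex LC-MS/MS, with channel sums equalised, on the supernatant after 21,000xg for 90 min. That supernatant came from crude K562 extract at 1 mg/mL protein treated with 10 μM compound for 30 min, heated for 3 min across 48°C-58°C, pooled and brought to 0.5% NP-40 at 4°C.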

Tubastatin A = compound: CN1CCc2c(c3ccccc3n2Cc2ccc(C(=O)NO)cc2)C1 [Tubastatin A]
How it was run: as §1

[1] = compound: CNC(=O)C1=CC=CC=C1NC2=NC(=NC=C2Cl)NC3=C(C=C(C=C3)N4CCOCC4)OC
How it was run: as §1

defactinib = compound: CNC(=O)c1ccc(Nc2ncc(C(F)(F)F)c(NCc3nccnc3N(C)S(C)(=O)=O)n2)cc1 [defactinib]
How it was run: as §1

[2] = compound: CNc1nc(-c2ccc3c(N)n[nH]c3c2)cc(N2C[C@@H](C(=O)NC3CCCCC3)CC[C@H]2C)n1
How it was run: as §1

encorafenib = compound: COC(=O)N[C@@H](C)CNc1nccc(-c2cn(C(C)C)nc2-c2cc(Cl)cc(NS(C)(=O)=O)c2F)n1 [encorafenib]
How it was run: as §1

[3] = compound: COC(=O)[C@H](CCSC)NC(=O)C1=C(C=C(C=C1)NC[C@H](CS)N)C2=CC=CC=C2
How it was run: as §1

alisertib = compound: COc1cc(Nc2ncc3c(n2)-c2ccc(Cl)cc2C(c2c(F)cccc2OC)=NC3)ccc1C(=O)O [alisertib]
How it was run: as §1

[4] = compound: COc1cc2nc(-c3cc(F)ccc3O)nc(N[C@@H]3CNC[C@H]3C(C)(C)O)c2cc1OC
How it was run: as §1

gefitinib = compound: COc1cc2ncnc(Nc3ccc(F)c(Cl)c3)c2cc1OCCCN1CCOCC1 [gefitinib]
How it was run: as §1

lapatinib = compound: CS(=O)(=O)CCNCc1ccc(-c2ccc3ncnc(Nc4ccc(OCc5cccc(F)c5)c(Cl)c4)c3c2)o1 [lapatinib]
How it was run: as §1

pictilisib = compound: CS(=O)(=O)N1CCN(Cc2cc3nc(-c4cccc5[nH]ncc45)nc(N4CCOCC4)c3s2)CC1 [pictilisib]
How it was run: as §1

crizotinib = compound: C[C@@H](Oc1cc(-c2cnn(C3CCNCC3)c2)cnc1N)c1c(Cl)ccc(F)c1Cl [crizotinib]
How it was run: as §1

[5] = compound: C[C@H](C1=CC=C(C=C1)C(=O)NC2=C3C=CNC3=NC=C2)N
How it was run: as §1

duvelisib = compound: C[C@H](Nc1ncnc2nc[nH]c12)c1cc2cccc(Cl)c2c(=O)n1-c1ccccc1 [duvelisib]
How it was run: as §1

gandotinib = compound: Cc1cc(Nc2cc(CN3CCOCC3)c3nc(C)c(Cc4ccc(Cl)cc4F)n3n2)n[nH]1 [gandotinib]
How it was run: as §1

tozasertib = compound: Cc1cc(Nc2cc(N3CCN(C)CC3)nc(Sc3ccc(NC(=O)C4CC4)cc3)n2)n[nH]1 [tozasertib]
How it was run: as §1

doramapimod = compound: Cc1ccc(-n2nc(C(C)(C)C)cc2NC(=O)Nc2ccc(OCCN3CCOCC3)c3ccccc23)cc1 [doramapimod]
How it was run: as §1

bafetinib = compound: Cc1ccc(NC(=O)c2ccc(CN3CC[C@H](N(C)C)C3)c(C(F)(F)F)c2)cc1Nc1nccc(-c2cncnc2)n1 [bafetinib]
How it was run: as §1

[6] = compound: Cc1cccc(CC(=O)N2CCc3c2ccc(-c2cn(C)c4ncnc(N)c24)c3F)n1
How it was run: as §1

Measured: log2 fold change

ENO2 (UniProt P09104)
Chain of UniProt P09104 (P09104 whole entry, looked up): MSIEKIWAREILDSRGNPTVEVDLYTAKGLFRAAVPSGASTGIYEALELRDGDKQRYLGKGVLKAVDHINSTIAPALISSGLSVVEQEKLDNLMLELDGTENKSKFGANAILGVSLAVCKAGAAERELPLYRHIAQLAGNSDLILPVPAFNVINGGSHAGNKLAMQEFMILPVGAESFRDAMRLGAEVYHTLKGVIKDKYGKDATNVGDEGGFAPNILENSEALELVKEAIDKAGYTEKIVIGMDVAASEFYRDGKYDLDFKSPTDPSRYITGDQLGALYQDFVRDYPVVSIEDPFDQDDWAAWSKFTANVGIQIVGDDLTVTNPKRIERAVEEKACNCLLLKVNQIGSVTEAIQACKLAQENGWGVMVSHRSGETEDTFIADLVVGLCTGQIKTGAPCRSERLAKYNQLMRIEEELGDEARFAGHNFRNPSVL
active: alvocidib -0.279 | [5] -0.358 | [6] 0.264
inactive: Tubastatin A 0.024 | [1] -0.018 | defactinib -0.007 | [2] 0.073 | encorafenib 0.032 | [3] 0.086 | alisertib -0.025 | [4] -0.014 | gefitinib -0.021 | lapatinib 0.01 | pictilisib 0.012 | crizotinib -0.009 | duvelisib 0.04 | gandotinib 0.214 | tozasertib -0.111 | doramapimod -0.012 | bafetinib -0.014

EIF2B4 isoform 2 (UniProt Q9UI10)
Chain of UniProt Q9UI10 (Q9UI10 whole entry, looked up): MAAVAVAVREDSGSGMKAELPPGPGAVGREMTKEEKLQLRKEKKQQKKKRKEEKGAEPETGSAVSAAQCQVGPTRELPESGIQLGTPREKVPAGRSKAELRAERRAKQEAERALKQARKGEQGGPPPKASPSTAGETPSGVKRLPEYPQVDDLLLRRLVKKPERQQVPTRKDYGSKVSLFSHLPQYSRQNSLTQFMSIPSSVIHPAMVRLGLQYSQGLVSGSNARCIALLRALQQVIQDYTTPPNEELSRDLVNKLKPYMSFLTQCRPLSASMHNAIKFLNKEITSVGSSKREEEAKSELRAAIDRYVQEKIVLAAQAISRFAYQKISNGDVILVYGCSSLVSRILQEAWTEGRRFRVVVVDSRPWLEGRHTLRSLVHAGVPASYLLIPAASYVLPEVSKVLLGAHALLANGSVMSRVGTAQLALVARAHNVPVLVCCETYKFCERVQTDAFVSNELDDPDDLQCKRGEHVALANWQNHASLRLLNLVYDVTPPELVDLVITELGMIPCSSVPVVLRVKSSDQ
inactive: alvocidib -0.015 | Tubastatin A -0.025 | [1] 0.013 | defactinib 0.035 | [2] 0.02 | encorafenib 0.018 | [3] 0.162 | alisertib -0.014 | [4] 0.016 | gefitinib 0 | lapatinib -0.041 | pictilisib 0.007 | crizotinib -0.037 | [5] -0.021 | duvelisib -0.013 | gandotinib -0.048 | tozasertib -0.01 | doramapimod -0.012 | bafetinib -0.058 | [6] 0.044

FBRSL1, A0A3B3IRR3
inactive: alvocidib -0.051 | Tubastatin A -0.004 | [1] -0.074 | defactinib -0.002 | [2] 0.008 | encorafenib 0.021 | [3] -0.03 | alisertib -0.018 | gefitinib 0.014 | pictilisib -0.064 | crizotinib 0.086 | [5] -0.114 | duvelisib 0.035 | gandotinib 0.032 | tozasertib -0.105 | doramapimod -0.161 | bafetinib -0.089 | [6] 0.146

EEF1AKMT4 (UniProt P0DPD7)
Chain of UniProt P0DPD7 (P0DPD7 whole entry, looked up): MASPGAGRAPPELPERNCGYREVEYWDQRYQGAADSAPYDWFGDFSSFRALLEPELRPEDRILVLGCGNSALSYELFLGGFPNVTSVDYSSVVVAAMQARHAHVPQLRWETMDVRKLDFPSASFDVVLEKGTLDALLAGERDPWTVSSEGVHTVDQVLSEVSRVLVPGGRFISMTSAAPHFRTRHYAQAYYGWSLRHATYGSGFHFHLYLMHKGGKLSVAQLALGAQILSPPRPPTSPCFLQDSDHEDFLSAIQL
inactive: alvocidib -0.029 | Tubastatin A -0.027 | [1] 0.074 | defactinib 0.03 | [2] 0.188 | encorafenib 0.042 | [3] 0.012 | alisertib 0.037 | [4] 0.068 | gefitinib 0.004 | lapatinib -0.052 | pictilisib 0.009 | crizotinib -0.012 | [5] -0.046 | duvelisib -0.038 | gandotinib 0.067 | tozasertib -0.072 | doramapimod -0.038 | bafetinib -0.171 | [6] 0.193

DSTN (UniProt P60981)
Chain of UniProt P60981 (P60981 whole entry, looked up): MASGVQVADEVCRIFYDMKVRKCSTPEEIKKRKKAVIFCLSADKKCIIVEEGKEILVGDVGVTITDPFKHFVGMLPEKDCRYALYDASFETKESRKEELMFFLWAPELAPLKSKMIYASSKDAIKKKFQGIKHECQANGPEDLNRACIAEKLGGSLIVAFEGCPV
inactive: alvocidib -0.011 | Tubastatin A -0.089 | [1] 0.015 | defactinib 0.002 | [2] -0.072 | encorafenib -0.011 | [3] -0.071 | alisertib -0.013 | [4] -0.02 | gefitinib -0.043 | lapatinib 0.01 | pictilisib 0.008 | crizotinib 0.007 | [5] -0.02 | duvelisib -0.001 | gandotinib -0.023 | tozasertib 0.031 | doramapimod -0.015 | bafetinib 0.057 | [6] 0.019

FBXO38 (UniProt Q6PIJ6)
Chain of UniProt Q6PIJ6 (Q6PIJ6 whole entry, looked up): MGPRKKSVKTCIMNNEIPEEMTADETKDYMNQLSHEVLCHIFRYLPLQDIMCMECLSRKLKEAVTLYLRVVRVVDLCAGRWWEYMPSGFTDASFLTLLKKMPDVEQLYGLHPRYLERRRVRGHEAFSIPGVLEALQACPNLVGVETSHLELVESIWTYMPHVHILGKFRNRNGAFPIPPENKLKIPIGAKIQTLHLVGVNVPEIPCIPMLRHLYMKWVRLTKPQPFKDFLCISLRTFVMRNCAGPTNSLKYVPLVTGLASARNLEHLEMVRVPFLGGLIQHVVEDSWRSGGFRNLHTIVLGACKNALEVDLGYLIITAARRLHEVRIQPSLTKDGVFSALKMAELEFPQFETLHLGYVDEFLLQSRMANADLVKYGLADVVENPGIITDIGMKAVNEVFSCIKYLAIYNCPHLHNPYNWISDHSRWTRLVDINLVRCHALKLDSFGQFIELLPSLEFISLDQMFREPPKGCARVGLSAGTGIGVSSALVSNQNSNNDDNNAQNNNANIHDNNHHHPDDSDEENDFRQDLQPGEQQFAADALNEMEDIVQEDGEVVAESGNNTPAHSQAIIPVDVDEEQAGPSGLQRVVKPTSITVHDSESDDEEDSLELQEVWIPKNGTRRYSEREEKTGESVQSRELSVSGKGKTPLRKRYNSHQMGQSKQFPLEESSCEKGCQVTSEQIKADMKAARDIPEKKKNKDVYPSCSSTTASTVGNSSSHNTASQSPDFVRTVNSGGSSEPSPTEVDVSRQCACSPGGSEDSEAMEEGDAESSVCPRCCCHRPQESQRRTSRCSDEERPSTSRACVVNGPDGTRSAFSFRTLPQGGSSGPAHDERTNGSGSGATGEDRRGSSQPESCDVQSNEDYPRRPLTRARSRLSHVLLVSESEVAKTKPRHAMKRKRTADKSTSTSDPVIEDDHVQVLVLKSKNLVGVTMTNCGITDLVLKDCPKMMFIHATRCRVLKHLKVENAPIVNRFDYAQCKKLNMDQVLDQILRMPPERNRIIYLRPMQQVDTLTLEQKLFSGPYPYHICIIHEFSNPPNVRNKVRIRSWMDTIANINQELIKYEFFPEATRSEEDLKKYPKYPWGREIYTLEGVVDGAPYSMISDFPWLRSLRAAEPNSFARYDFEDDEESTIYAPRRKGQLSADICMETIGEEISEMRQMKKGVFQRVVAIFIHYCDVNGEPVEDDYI
inactive: alvocidib -0.008 | Tubastatin A -0.043 | defactinib 0.019 | [2] 0.01 | encorafenib -0.004 | [3] -0.038 | alisertib -0.015 | [4] -0.062 | gefitinib 0.056 | lapatinib 0.039 | pictilisib -0.052 | crizotinib 0.038 | [5] 0.018 | duvelisib 0.01 | gandotinib -0.037 | tozasertib 0.119 | doramapimod 0.05 | bafetinib -0.316 | [6] -0.016
active: [1] -0.616

EBP (UniProt Q15125)
inactive: alvocidib -0.003 | Tubastatin A 0.004 | [1] 0.087 | defactinib 0.028 | encorafenib 0.005 | [3] -0.016 | alisertib -0.036 | [4] 0.048 | gefitinib 0.04 | lapatinib -0.044 | pictilisib -0.004 | crizotinib 0.07 | duvelisib -0.093 | gandotinib 0.1 | tozasertib -0.016 | doramapimod -0.127 | bafetinib -0.011 | [6] 0
active: [2] 0.291 | [5] -0.269

FOXK1 (UniProt P85037)
Chain of UniProt P85037 (P85037 whole entry, looked up): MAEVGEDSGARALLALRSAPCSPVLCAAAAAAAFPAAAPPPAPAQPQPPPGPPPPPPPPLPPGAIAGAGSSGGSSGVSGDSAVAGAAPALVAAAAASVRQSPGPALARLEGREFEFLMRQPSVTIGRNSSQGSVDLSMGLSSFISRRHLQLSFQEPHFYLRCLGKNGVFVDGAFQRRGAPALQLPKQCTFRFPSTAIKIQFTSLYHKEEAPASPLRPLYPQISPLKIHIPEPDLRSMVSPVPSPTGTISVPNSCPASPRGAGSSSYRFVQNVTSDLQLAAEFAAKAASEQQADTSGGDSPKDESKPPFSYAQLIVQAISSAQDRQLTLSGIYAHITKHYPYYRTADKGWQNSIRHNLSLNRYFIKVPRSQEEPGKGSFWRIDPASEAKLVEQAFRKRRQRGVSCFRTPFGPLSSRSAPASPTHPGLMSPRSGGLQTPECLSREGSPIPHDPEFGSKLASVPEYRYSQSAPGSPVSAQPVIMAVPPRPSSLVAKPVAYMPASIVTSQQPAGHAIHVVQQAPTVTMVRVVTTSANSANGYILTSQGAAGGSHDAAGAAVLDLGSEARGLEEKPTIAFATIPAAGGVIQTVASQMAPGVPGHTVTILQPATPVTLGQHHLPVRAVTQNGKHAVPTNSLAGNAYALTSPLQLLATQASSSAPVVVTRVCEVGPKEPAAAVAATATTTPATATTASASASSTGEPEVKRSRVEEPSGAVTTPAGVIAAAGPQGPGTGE
inactive: alvocidib -0.037 | Tubastatin A -0.116 | [1] 0.025 | defactinib 0.003 | [2] 0.059 | encorafenib 0.009 | [3] 0.09 | alisertib 0.016 | [4] 0.014 | gefitinib 0.003 | lapatinib 0.006 | pictilisib -0.036 | crizotinib 0.025 | [5] -0.024 | duvelisib -0.043 | gandotinib 0.002 | tozasertib 0.009 | doramapimod 0.035 | bafetinib 0.029 | [6] 0.034

GART (UniProt P22102)
inactive: alvocidib 0.021 | Tubastatin A -0.073 | [1] 0.002 | defactinib -0.024 | [2] 0.021 | encorafenib -0.027 | [3] 0.08 | alisertib 0.008 | [4] -0.004 | gefitinib -0.017 | lapatinib -0.008 | pictilisib -0.024 | crizotinib -0.017 | [5] 0.062 | duvelisib -0.014 | gandotinib -0.052 | tozasertib -0.004 | doramapimod 0 | bafetinib -0.001 | [6] -0.026

ESPL1 (UniProt Q14674)
inactive: alvocidib 0.044 | Tubastatin A -0.023 | [1] 0.129 | defactinib -0.188 | [2] 0.053 | encorafenib 0.101 | [3] -0.013 | alisertib 0.004 | [4] -0.233 | gefitinib -0.009 | lapatinib 0.053 | pictilisib 0.07 | crizotinib -0.015 | [5] 0.027 | duvelisib -0.011 | gandotinib 0.026 | tozasertib 0.024 | doramapimod -0.044 | bafetinib -0.077 | [6] 0.057

FASTKD5 (UniProt Q7L8L6)
inactive: alvocidib 0.024 | Tubastatin A -0.11 | [1] 0.03 | defactinib 0.011 | [2] -0.017 | encorafenib 0.064 | [3] 0.135 | alisertib 0.002 | [4] 0.072 | gefitinib -0.018 | lapatinib -0.025 | pictilisib 0.085 | crizotinib -0.075 | [5] 0.089 | duvelisib -0.042 | gandotinib -0.193 | tozasertib 0.056 | doramapimod 0.036 | bafetinib 0.169 | [6] -0.056

GIPC3 (UniProt Q8TF64)
inactive: alvocidib -0.108 | Tubastatin A -0.071 | [1] 0.055 | [2] -0.157 | encorafenib 0.028 | [3] 0.05 | alisertib -0.194 | [4] 0.008 | gefitinib 0.073 | lapatinib 0.157 | pictilisib -0.055 | crizotinib -0.103 | [5] -0.033 | duvelisib 0.05 | gandotinib 0.124 | tozasertib -0.097 | doramapimod 0 | bafetinib -0.035 | [6] 0.083

EIF3I (UniProt Q5TFK1)
inactive: alvocidib 0.053 | alisertib 0.159 | [4] 0.613 | gefitinib 0.233 | lapatinib -0.063 | [5] 0.137 | gandotinib 0.052 | [6] 0.112

DST isoform 3 (UniProt Q03001)
active: [5] 1.39
inactive: alvocidib 0.386 | [1] -0.061 | encorafenib 0.008 | [3] -0.004 | pictilisib 0.049 | gandotinib -0.243 | tozasertib -0.056 | bafetinib -0.118 | [6] -0.224

EHHADH (UniProt Q08426)
Chain of UniProt Q08426 (Q08426 whole entry, looked up): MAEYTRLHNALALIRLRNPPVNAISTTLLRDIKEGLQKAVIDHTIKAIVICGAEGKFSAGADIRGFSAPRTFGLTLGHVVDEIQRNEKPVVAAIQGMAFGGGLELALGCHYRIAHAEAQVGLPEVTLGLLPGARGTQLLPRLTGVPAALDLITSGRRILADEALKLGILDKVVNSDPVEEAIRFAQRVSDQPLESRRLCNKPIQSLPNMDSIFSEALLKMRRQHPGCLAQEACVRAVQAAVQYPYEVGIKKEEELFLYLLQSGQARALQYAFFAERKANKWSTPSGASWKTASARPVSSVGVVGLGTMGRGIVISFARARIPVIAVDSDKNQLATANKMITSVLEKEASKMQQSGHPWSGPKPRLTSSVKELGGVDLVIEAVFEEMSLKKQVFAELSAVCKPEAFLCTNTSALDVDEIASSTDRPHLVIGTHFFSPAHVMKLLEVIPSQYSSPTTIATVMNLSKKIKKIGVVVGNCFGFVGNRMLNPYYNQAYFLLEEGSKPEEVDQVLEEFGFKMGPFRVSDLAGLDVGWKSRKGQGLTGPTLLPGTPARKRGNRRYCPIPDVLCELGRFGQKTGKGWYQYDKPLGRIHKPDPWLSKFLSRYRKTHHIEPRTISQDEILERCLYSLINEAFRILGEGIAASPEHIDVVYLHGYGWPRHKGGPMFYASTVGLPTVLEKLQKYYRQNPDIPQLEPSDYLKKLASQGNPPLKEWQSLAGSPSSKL
inactive: alvocidib 0.013 | Tubastatin A 0.039 | [1] -0.024 | [2] 0.101 | encorafenib 0.035 | [3] -0.426 | alisertib 0.065 | [4] -0.005 | gefitinib 0.012 | lapatinib -0.037 | pictilisib 0.143 | crizotinib -0.001 | [5] 0.016 | duvelisib 0.051 | gandotinib -0.117 | tozasertib 0.045 | doramapimod 0.048 | bafetinib 0.06 | [6] 0

FOXL2 (UniProt P58012)
Chain of UniProt P58012 (P58012 whole entry, looked up): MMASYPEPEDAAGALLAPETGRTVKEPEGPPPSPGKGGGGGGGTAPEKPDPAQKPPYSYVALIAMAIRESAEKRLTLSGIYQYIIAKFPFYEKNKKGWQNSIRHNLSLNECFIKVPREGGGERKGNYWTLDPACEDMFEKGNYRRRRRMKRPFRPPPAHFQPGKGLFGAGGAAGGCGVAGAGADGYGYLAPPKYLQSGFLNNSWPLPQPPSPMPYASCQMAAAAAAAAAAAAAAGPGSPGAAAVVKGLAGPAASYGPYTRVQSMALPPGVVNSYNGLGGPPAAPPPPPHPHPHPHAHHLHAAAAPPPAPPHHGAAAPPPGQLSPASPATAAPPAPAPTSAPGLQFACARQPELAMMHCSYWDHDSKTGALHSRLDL
inactive: Tubastatin A -0.049 | [1] 0.031 | [2] 0.005 | encorafenib 0.079 | [3] 0.138 | [4] 0.015 | lapatinib -0.25 | pictilisib 0.091 | duvelisib 0.094 | tozasertib -0.092
active: bafetinib -0.703

EIF2B5, A0A3B3ITK8
inactive: alisertib -0.014 | [4] -0.03 | gefitinib -0.08 | lapatinib -0.108

GART (UniProt C9JZG2)
inactive: alvocidib -0.071 | Tubastatin A 0.018 | encorafenib 0.038 | [3] 0.088 | alisertib 0.121 | [4] -0.056 | gefitinib 0.281 | lapatinib -0.131 | pictilisib 0.019 | crizotinib -0.245 | [5] -0.371 | gandotinib 0.02 | tozasertib 0.037 | doramapimod 0.166 | bafetinib 0.026 | [6] 0.19

EVI5L isoform 2 (UniProt Q96CN4)
inactive: alvocidib -0.293 | [5] 0.022 | gandotinib 0.062 | [6] 0.049

ESRRB isoform 1 (UniProt O95718)
Chain of UniProt O95718 (O95718 whole entry, looked up): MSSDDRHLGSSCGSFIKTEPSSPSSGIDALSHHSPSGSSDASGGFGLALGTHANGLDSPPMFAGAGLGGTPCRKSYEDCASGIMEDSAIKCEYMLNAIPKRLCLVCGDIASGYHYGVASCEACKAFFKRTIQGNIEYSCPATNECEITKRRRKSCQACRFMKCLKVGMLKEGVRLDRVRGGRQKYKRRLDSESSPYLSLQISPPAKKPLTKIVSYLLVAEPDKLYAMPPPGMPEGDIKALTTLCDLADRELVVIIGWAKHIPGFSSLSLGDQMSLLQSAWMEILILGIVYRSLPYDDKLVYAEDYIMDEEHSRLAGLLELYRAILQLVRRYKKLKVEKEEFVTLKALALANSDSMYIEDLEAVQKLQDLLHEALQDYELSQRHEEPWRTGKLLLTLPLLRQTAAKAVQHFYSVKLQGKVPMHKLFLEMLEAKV
inactive: alvocidib 0.233 | Tubastatin A -0.269 | [1] -0.011 | pictilisib 0.05 | [5] 0.438 | gandotinib -0.437 | bafetinib 0.028 | [6] -0.308
